# AI-2 QS mod – modulators of Vibrio harveyi AI-2 quorum sensing system; Vibrio harveyi JMH597 AI-2 luminescence/OD600 ratio, 9 h; stronger effect = lower value; strain lacks LuxN and CqsS sensors; 0 = neutral-control median; activity change, % at 7.5 µM; 300,000 tested, 0.4% active; AID 2094; in the data active = activity change below about -75%, passing the limit was not always enough;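 note: luminescence divided by OD600 gain over 9 h not by final OD600 alone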
# CHT block – human CHT choline transport inhibition; CHT-expressing cells, membrane potential dye, choline response; stronger effect = lower value; B-score at 10 µM; 310,000 tested, 0.86% active; AID 488975;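 active = B-score over 3 SD under the library average, and starting fluorescence ratio not unusually high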;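 note: choline stimulus applied at its EC90 after an EC20 pre-addition; B-score computed on integrated fluorescence ratio after choline addition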
# CHT PAM – allosteric activators of human choline transporter CHT; CHT-expressing cells, membrane potential dye, choline EC20; stronger effect = higher value; LV-AA mutant CHT in HEK293 cells; B-score at 10 µM; 310,000 tested, 0.49% active; AID 488977;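 active = initial fluorescence not abnormally high and integrated response B-score, plate-corrected, over 3 SD above library mean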
# PREPL inh – inhibits the human prolyl oligopeptidase-like enzyme | 320,000 tested, 0.68% active | AID 2751 | recombinant PREPL, fluorescence polarization activity-based probe | inhibition, % at 5.96 µM | Q4J6C6; in the data active = inhibition above about 43%;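 note: 0% = enzyme with DMSO and 100% = wells lacking enzyme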
# Target sequence (Q4J6C6 whole entry, looked up): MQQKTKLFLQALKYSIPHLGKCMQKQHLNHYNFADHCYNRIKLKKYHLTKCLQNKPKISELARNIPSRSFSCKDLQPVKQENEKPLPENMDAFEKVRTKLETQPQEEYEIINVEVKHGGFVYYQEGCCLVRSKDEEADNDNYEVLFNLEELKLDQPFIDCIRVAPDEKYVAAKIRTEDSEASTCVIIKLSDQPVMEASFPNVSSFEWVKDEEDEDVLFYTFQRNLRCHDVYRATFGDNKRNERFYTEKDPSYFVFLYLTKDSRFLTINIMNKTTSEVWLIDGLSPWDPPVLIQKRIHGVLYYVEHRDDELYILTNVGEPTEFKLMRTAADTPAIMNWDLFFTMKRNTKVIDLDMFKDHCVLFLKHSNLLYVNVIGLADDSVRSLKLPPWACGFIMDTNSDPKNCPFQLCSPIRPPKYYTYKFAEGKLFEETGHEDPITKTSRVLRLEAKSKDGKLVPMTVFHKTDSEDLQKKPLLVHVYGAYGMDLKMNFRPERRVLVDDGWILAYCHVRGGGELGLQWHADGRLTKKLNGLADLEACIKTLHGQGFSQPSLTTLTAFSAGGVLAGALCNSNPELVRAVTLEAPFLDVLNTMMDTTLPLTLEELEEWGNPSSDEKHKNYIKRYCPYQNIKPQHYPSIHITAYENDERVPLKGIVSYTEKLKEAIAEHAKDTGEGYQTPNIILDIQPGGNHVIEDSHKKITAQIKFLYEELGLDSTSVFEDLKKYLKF
# ALR H2O2 inh – human ALR oxidase inhibition via reduced H2O2; P55789; purified ALR, DTT oxidation, H2O2 HRP-luminol luminescence; inhibition, % (test concentration not listed); 290,000 tested, 3.8% active; AID 485317;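 active = mean replicate inhibition above about 79%, with every replicate also reaching it, limit read from the data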
# * = called active by the depositor; i = inactive; / = not tested or not shown. This is a sample that favours compounds with a hit; in the whole collection about 5% have one here.
SMILES,AI-2 QS mod,CHT block,CHT PAM,PREPL inh,ALR H2O2 inh
O=C(COc1ccc(Cl)cc1Cl)NNC(=S)NCc1ccco1,18.5,i,i,-11.1,83.2*
CC(C)c1ccc2oc(-c3cc(N)ccc3O)nc2c1,18.5,i,i,22.6,93.0*
CCCC(=O)N1CCCC(C(=O)c2ccc(OC)c(OC)c2)C1 (stereo not given),12.0,i,i,-3.7,/
CN1CCC(NC(=O)NC2CCCCC2)CC1,16.0,i,i,1.6,1.0
CC(C)OCC(O)CN1CCNCC1 (stereo not given),5.0,i,i,3.4,-5.5
CCCS(=O)(=O)N1CCCC(C(=O)NCCCN(CC)c2cccc(C)c2)C1 (stereo not given),3.9,i,i,-0.4,98.7*
O=C1CCCCC1C(Nc1ccc(Br)cc1)c1ccccc1 (stereo not given),26.3,i,i,-2.1,28.7
COc1ccc(CCC(=O)N2CCCC(Nc3ccc(C)c(C)c3)C2)cc1OC (stereo not given),-4.8,i,i,0.7,98.9*
Cc1ccc(NC(=O)CSc2nc(=O)n(CCCN3CCOCC3)c3c2CCCC3)cc1F,-5.4,i,i,31.6,97.5*
CCOC(=O)c1ccc(C(=O)OCC)c(NC(=S)Nc2ccc([N+](=O)[O-])cc2OC)c1,28.7,i,i,-6.2,/
Cc1ccccc1NC(=S)Nc1ccc2[nH]c(=O)[nH]c2c1,3.8,i,i,-3.0,87.9*
CN(C)c1ccc(NS(=O)(=O)c2cccc(Cl)c2)cc1,1.2,i,i,9.0,98.7*
Cc1ccc(NC2CCCN(C(=O)CCC3=NNC(=O)CC3)C2)cc1C (stereo not given),-1.0,i,i,7.1,98.1*
Cc1cc(OCC(=O)NC2CC2)c2c(C)c(C)c(=O)oc2c1,7.7,i,i,5.2,-7.9
CN(C)CCN(Cc1ccccc1)c1nccc(N(C)C)c1C#N,23.9,i,i,9.4,-4.4
CCN(CC)CC(=O)Nc1ccc(/C(C)=N/NC2=NCCN2)cc1,17.2,i,i,-0.1,0.8
Cc1ccccc1-c1nnc(NC(=O)c2ccc(N3C(=O)CCC3=O)cc2)s1,20.8,i,i,7.4,-14.4
O=C(CNC(=O)c1cccs1)c1ccc(Br)cc1,10.9,i,i,3.6,-9.3
CN(C)c1ccc(NC(=O)C2CCCN(S(=O)(=O)c3ccccc3)C2)cc1 (stereo not given),-7.6,i,i,-1.4,99.5*
COCCCN1CC(=O)N2C(c3cccc(OC)c3)c3[nH]c4ccccc4c3C[C@H]2C1=O (stereo not given in full),7.6,i,i,10.5,99.5*
CC(Sc1nnnn1-c1ccc(O)cc1)C(=O)NNC(=O)c1ccc(F)cc1 (stereo not given),/,/,/,17.1,/
Cc1[nH]c2ccccc2c1-c1csc(NC(=O)CSCC(=O)O)n1,8.1,i,i,21.7,100.0*
CCOC(=O)c1[nH]c2ccc(F)cc2c1N=C(C)N(CC)CC,11.8,i,i,6.8,79.9*
CCOP(=O)(O)c1cccc(OCCOCCOc2cccc(P(=O)(O)OCC)c2)c1,-5.9,i,i,-0.5,-10.5
O=C(O)c1ccc(N/N=C/c2ccncc2)cc1,14.9,i,i,1.0,10.7
SMILES,AI-2 QS mod,CHT block,CHT PAM,PREPL inh,ALR H2O2 inh
CSc1ccc(CN2CCCC(CNC(=O)c3ccc(F)cc3)C2)cc1 (stereo not given),8.0,i,i,6.7,/
O=C(NC(CC(=O)N1CCN(c2ccccc2O)CC1)c1ccccc1)c1ccccc1Cl (stereo not given),/,/,/,11.3,99.4*
O=C(c1ccc(Br)cc1)c1cn[nH]c1-c1ccccc1O,-80.8*,i,i,-24.4,8.2
COc1cccc(-c2nc(CS(=O)(=O)CC(=O)N3CCN(C)CC3)c(C)o2)c1,2.5,i,i,12.2,97.0*
CCOC(=O)c1c(NC(=O)CN2C(=O)NC(C)(c3ccc(OC(F)F)cc3)C2=O)sc(C)c1C (stereo not given),30.3,i,i,6.2,/
COCCN1Cc2cccc(C(=O)N3CCN(c4ccccc4)CC3)c2C1=O,17.1,i,i,0.5,94.8*
COc1cc(/C=C2/S/C(=N/S(=O)(=O)c3ccccc3)NC2=O)c([N+](=O)[O-])cc1OC,15.5,i,i,8.7,/
O=C(COc1ccccc1Cl)Nc1ccc(S(=O)(=O)Nc2ccccn2)cc1,-52.3,i,i,-17.6,-3.5
Cc1ccc(N/N=C2/CCCNC2=O)cc1,-15.5,i,i,12.4,90.0*
CCN(CC)CCC(c1ccc(N(C)C)cc1)c1c(OC)cc(OC)c2ccc(=O)oc12 (stereo not given),2.4,i,i,20.2,99.5*
